Compounds with a hit are over-represented: about 2.1% of the library has one in this group of screens.
BaF3 tox: parental Ba/F3 viability inhibition as JAK2V617F counter-screen; CellTiter-Glo ATP luminescence; inhibition, % at 5.6 µM; 1.1% of 220,000 active;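 active = inhibition above a per-campaign cutoff, the mean inhibition of all tested compounds plus 3 SD, cut at about 27% in these data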;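 note: 0% = DMSO wells and 100% = JAK Inhibitor I control wells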
Ba/F3 V617F tox: reduce viability of Ba/F3 cells dependent on JAK2V617F | 1.1% of 220,000 active | AID 1446 | inhibition, % at 5.6 µM | Ba/F3 EpoR-JAK2V617F viability, ATP luminescence;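 active = inhibition above the campaign mean plus 3 SD over all tested compounds, cut at about 24% in these data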;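 note: cytokine-independent growth of Ba/F3 cells driven by EpoR plus mutant JAK2; 0% = DMSO-treated cells and 100% = JAK inhibitor I control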
IEC-6 cytotox: IEC-6 cytotoxicity, counter-screen for KLF5 inhibitors | luminescence viability | inhibition, % at 5 µM | 0.78% of 290,000 active;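 note: 0% = plate median of test compound wells and 100% = cytotoxic reference compound wells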
APP 5UTR inh: APP translation inhibition. 0.82% of 190,000 active. inhibition, % at 2 µM. SH-SY5Y APP 5'UTR-luciferase reporter, luminescence;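 active = inhibition above a set limit, derived from the sample mean plus 3 SD, cut at about 45% in these data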
aSyn 5UTR inh: 5' untranslated region of α-synuclein, MLPCN primary screen. alpha-synuclein 5'UTR reporter, inhibitor activity. inhibition, % (tested at 7.5 µM). 0.82% of 300,000 active; in the data active = inhibition above about 60%;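 note: H4 neuroglioblastoma cells stably carrying SNCA 5'UTR luciferase fusion; 0% = DMSO wells and 100% = positive control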
KLF5 inhibitor: kruppel-like factor 5 inhibition. inhibition, % at 5 µM. 0.23% of 290,000 active. DLD-1 KLF5 promoter-luciferase reporter, luminescence;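 active = inhibition above a per-plate limit of that plate's mean compound inhibition plus 3 SD, cut at about 60% in these data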;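 note: 0% = DMSO wells and 100% = LY294002 at 200 µM; higher means less KLF5 promoter-driven luciferase light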
IEC-6 tox confirm: confirmation of cytotoxic compounds in rat IEC-6 intestinal epithelial cells | shares compounds with IEC-6 cytotox | IEC-6 rat intestinal epithelial viability, luminescence | inhibition, % at 5 µM | 63% of 1,900 active | AID 1907;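 note: 0% = vehicle and 100% = reference cytotoxic drug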
* = called active by the depositor; . = no result given. Cut-off read from the data, not from the text of the source, unless noted: active = inhibition above about 22%; inactive = the rest.

SMILES | BaF3 tox | Ba/F3 V617F tox | IEC-6 cytotox | APP 5UTR inh | aSyn 5UTR inh | KLF5 inhibitor | IEC-6 tox confirm
CCN(CC)c1ccc(N=Cc2ccc(N(CC)CC)cc2O)cc1 | 6.9 | 1.2 | -3.4 | 10.1 | -19.7 | -32.4 | .
CCN(CC(=O)NCc1ccco1)S(=O)(=O)c1ccc(OC)cc1 | . | . | . | . | -3.1 | . | .
Cn1c(CSCc2ccc(F)cc2)nnc1SCC(=O)Nc1cccc(C(=O)O)c1 | 1.4 | -0.8 | -1.9 | . | 9.9 | -2.3 | .
C1=C(CCNc2ncnc3c2[nH]c2ccccc23)CCCC1 | 62.7* | 72.8* | 39.3* | -24.6 | . | -34.6 | 24.0*
COc1cc2c3c(c1)C(C)=CC(C)(C)N3C(=O)C2=O | -1.4 | -7.3 | 87.4* | 30.0 | -5.0 | -2.9 | 44.0*
O=C(Cn1cnc2ccccc2c1=O)N1CCc2ccccc2C1 | 7.5 | -3.7 | -1.5 | 8.1 | -5.6 | -21.4 | .
Cc1cccc(NS(=O)(=O)c2ccc(-c3cnc(C4CC4)o3)cc2)c1C | . | . | 87.9* | . | 99.7* | 37.8 | 58.3*
O=C(CNCc1ccccc1)Nc1ccc(Oc2ccccc2)cc1 | 51.8* | 62.4* | 60.3* | -14.4 | 20.1 | 31.7 | 6.0
NC(=O)CN1C(=O)C(=O)N(Cc2ccccc2Cl)C1=O | . | . | 43.8* | . | 3.7 | 41.6 | -6.7
COc1cc(OC)cc(-c2oc3cccnc3c2C#CCCO)c1 | . | . | 24.6* | . | -3.8 | -20.4 | 16.9
CC(C)(C)c1ccc(-n2nc(C#N)c(Cl)cc2=O)cc1 | -10.6 | 14.7 | 51.8* | 94.5* | -25.4 | 11.3 | 11.3
CC1=C(C(=O)OCc2ccc3c(c2)OCO3)C(c2ccc(Cl)cc2)NC(=O)N1 (stereo unspecified) | 75.8* | 73.8* | 82.2* | 78.0* | 41.3 | 54.4 | 71.8*
O=C(Nc1ccc(Cl)cc1)C1C2C=CC3(O2)C1C(=O)N(CCN1CCCCC1)C3C(=O)NC1CCCCC1 (stereo unspecified) | . | . | 0.2 | . | -15.5 | -3.0 | .
Cc1[nH]c2ccccc2c1/C=N/Nc1nc(Nc2ccccc2)nc(N2CCOCC2)n1 | 41.3* | 31.7* | 76.1* | 20.0 | 7.2 | -36.4 | 93.4*
O=C(O)c1cn(-c2ccccc2)nc1C(=O)O | 8.2 | 2.4 | 3.3 | -9.1 | 17.4 | -17.1 | .
CN(C)c1nc(=NCc2ccco2)ss1 | 7.6 | 12.4 | 97.3* | . | -4.3 | -5.1 | 30.5*
O=C(Nc1nc(-c2ccccn2)cs1)c1ccc(S(=O)(=O)N2CCCCC2)cc1 | 55.6* | 55.5* | 50.4* | . | 57.4 | 45.8 | 54.3*
C[N+](C)(C)CCCCCC[N+](C)(C)C | . | . | . | . | 2.0 | . | .
CC(/C=N/NC(=O)c1n[nH]c2c1CCC2)=C\c1ccccc1 | 79.7* | 82.9* | 85.5* | 94.3* | 28.8 | 11.1 | 62.2*
Clc1ccc(N2CCN(/N=C/c3cccnc3)CC2)cc1 | . | . | 3.4 | . | -66.9 | -6.7 | .
O=C(/C=C/c1ccccc1)Nc1ccc(Br)cn1 | 5.5 | 8.8 | 26.5* | 63.4* | -124.6 | -66.5 | 56.0*
COc1cccc(CNCc2ccccc2Br)c1OC | . | . | -4.9 | . | -2.7 | -22.8 | .
N#Cc1c(NC(=O)c2ccc([N+](=O)[O-])o2)sc2c1CCC2 | . | . | 38.9* | . | -106.7 | -33.7 | 16.0
CN(Cc1ccccc1)C1=CC(=[N+]2CCCC2)CC(C)(C)C1 | 73.1* | 94.0* | 31.2* | . | -18.2 | -3.7 | 28.1*
Cc1ccc2c(c1)N(C(=O)CCC(=O)NC1CCCCCC1)CC(C)O2 (stereo unspecified) | . | . | 1.5 | . | 3.2 | 3.0 | .
SMILES | BaF3 tox | Ba/F3 V617F tox | IEC-6 cytotox | APP 5UTR inh | aSyn 5UTR inh | KLF5 inhibitor | IEC-6 tox confirm
CC(=O)c1cccc(OCc2cc(C(=O)N3C[C@@H](C)O[C@@H](C)C3)no2)c1 | . | . | 1.0 | . | -75.3 | -72.0 | .
Cc1cc(N2CCN(C)CC2)nc2ccc(NC(=S)N3CCCCC3)cc12 | 5.0 | 0.5 | -2.4 | -17.5 | -84.7 | -24.1 | .
Cn1nc(C(=O)NCCCN2CCCCC2)c2c1-c1ccccc1SC2 | . | . | 5.3 | . | -1.2 | -10.7 | .
O=C(Nc1nc(-c2ccccn2)cs1)c1ccc(Cl)s1 | 3.1 | 0.5 | 45.0* | 77.2* | 67.7* | 10.3 | 75.4*
COc1cc2ncnc(NCc3cccc(Cl)c3)c2cc1OC | 2.0 | 1.2 | 33.3* | 9.5 | 16.9 | 7.0 | 36.8*
COc1ccccc1NC(=O)c1nc(S(=O)(=O)Cc2ccccc2)ncc1Cl | . | . | 100.5* | . | 70.9* | 59.0 | 15.7
O=C(Nc1ccc(Cc2ccncc2)cc1)c1cc(F)c(F)cc1Cl | 1.9 | 1.6 | 31.2* | -5.5 | 52.9 | -15.1 | 48.4*
COc1cc(CNCCN2CCOCC2)ccc1OCc1ccc(Cl)cc1 | 4.4 | -1.2 | 1.9 | -4.5 | -36.0 | -37.7 | .
Cc1ccc2oc(C(=O)NCc3ncc(C)[nH]3)c(C)c2c1 | . | . | 33.8* | . | -37.5 | 3.5 | 21.0
O=c1cnn(Cc2ccc(F)cc2)c2ccccc12 | . | . | 4.0 | . | 7.4 | 7.2 | .
CN(C)CCCN1C(=O)c2cccc3c([N+](=O)[O-])ccc(c23)C1=O | 79.0* | 94.9* | 38.8* | 79.7* | . | 10.2 | 26.9*
COc1cc2ncnc(NCc3ccc(Cl)cc3)c2cc1OC | 8.7 | 2.1 | 29.1* | -6.3 | -16.6 | -4.4 | 23.3*
COc1ccc(-c2oc3cccnc3c2C#CCO)cc1 | . | . | 29.1* | . | 10.8 | -16.8 | 16.3
CC(=O)Nc1ccc(S(=O)(=O)Nc2ccc(S(=O)(=O)Nc3nccs3)cc2)cc1 | . | . | -3.9 | . | 3.6 | -21.3 | .
O=C(OC1CCCCC1)c1ccc(NC(=O)c2ccco2)cc1 | 3.8 | -0.7 | 31.6* | -51.4 | -45.3 | -87.1 | 22.8*
O=C(Nc1ccc(N2CCCC2)c(Cl)c1)c1ccc([N+](=O)[O-])o1 | -0.5 | 74.8* | 70.9* | 78.5* | . | -4.7 | 36.4*
CC(C)c1ccc(CNCc2ccccc2)cc1 | 0.0 | -4.2 | -4.1 | -17.8 | -15.7 | -9.7 | .
CC(=O)Nc1nc(C)c(CCCOc2ccc([N+](=O)[O-])cc2)c(=O)[nH]1 | 2.2 | 0.4 | -0.1 | . | 2.2 | -15.6 | .
CCN(CC)CCNc1nc2c(c(=O)[nH]c(=O)n2C)n1CC(O)COc1ccc(Cl)cc1Cl (stereo unspecified) | 6.3 | 3.2 | 2.4 | 18.5 | 3.3 | -38.7 | .
COc1cc(/C=C2\CCC/C(=C\c3ccc(O)c(OC)c3)C2=O)ccc1O | . | . | 8.3 | . | -394.0 | -25.2 | .
COc1cc2c(C(=O)N3CCN(c4cccc(Cl)c4)CC3)cn(C)c(=O)c2cc1OC | 1.4 | -1.2 | 4.1 | -9.0 | -3.6 | -16.6 | .
Cc1ccc(NC(=O)c2nc(S(=O)(=O)Cc3ccccc3C)ncc2Cl)cc1C | . | . | 31.2* | . | 38.8 | 6.0 | 16.3

Assay outcomes deposited in PubChem BioAssay by several laboratories.
